# An excerpt weighted towards active compounds, which were near 2.5% of everything screened.
# L3MBTL1 inh-1: inhibitors of human L3MBTL1; AlphaScreen L3MBTL1–H3K9me1 peptide binding; Potency, µM (series often up to 57.1 µM), for the others: top-dose activity, negative = inhibition, usual class: inhibitors; 0.66% of 230,000 active; AID 485360; further: on the % scale 0 is the no-effect control and ±100 the full control effect; nearly all actives have a fitted effect of over 60% in size
#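 L3MBTL1 (50 nM) pre-complexed 30 min with biotinylated H3(1-15)K9me1 peptide (75 nM), then compounds added for 30 min at room temperature; AlphaScreen streptavidin donor/nickel chelate acceptor beads (10 ug/mL final) read after 30 min dark incubation.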
# POLI inh: inhibitors of human DNA polymerase iota; Pol iota fluorescent replication assay, 10 min; Potency, µM (series often up to 115 µM), for the others: at the highest dose activity, negative = inhibition, actives largely listed as inhibitors; 1% of 390,000 active; AID 588590
#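 Pol iota at 10 nM preincubated 15 min with compounds at room temperature; reaction started with fluorescent substrate, 50 nM final. Fluorescence read kinetically at 0 and 10 min; buffer-only wells as negative control.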
# Pol beta inh: blocks human DNA polymerase beta activity; Pol beta primer extension/strand displacement, fluorescence kinetic; AID 485314; Potency, µM (highest dose often 114 µM), for the others: at the highest dose activity change, negative = inhibition, usual class: inhibitors; 1.3% of 340,000 active; further: on the % scale 0 is the no-effect control and ±100 the full control effect
#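 Values derive from four-parameter Hill fits of normalized kinetic data: reads at 0 and 10 min following addition of 50 nM substrate to 10 nM Pol beta preincubated 15 min with compound.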
# POLK inh: blocks human DNA polymerase kappa activity. AID 588579. Potency, µM (top dose mostly 107 µM), inactives show at the top dose activity, negative = inhibition, actives largely listed as inhibitors. 0.53% of 400,000 active. Q9UBT6. purified Pol kappa, fluorescent DNA synthesis assay, 10 min; further: on the % scale 0 is the no-effect control and ±100 the full control effect
#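 Kinetic fluorescence screen: compound preincubated 15 min RT with 10 nM enzyme; 50 nM substrate (final) initiates; reads at 0/10 min.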
# APE1 inh: APE1 (human) endonuclease inhibition. recombinant APE1, TAMRA/BHQ-2 abasic DNA cleavage fluorescence. AID 2517. 0.35% of 350,000 active. P27695. Potency, µM (titrated, usually from 65.8 µM), inactives show top-dose activity change, negative = inhibition, hits mostly inhibitors;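 further: plate controls were vehicle for no effect and reference inhibitor for full effect; nearly all actives have a fitted effect of over 55% in size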
# Target sequence (P27695 whole entry, looked up): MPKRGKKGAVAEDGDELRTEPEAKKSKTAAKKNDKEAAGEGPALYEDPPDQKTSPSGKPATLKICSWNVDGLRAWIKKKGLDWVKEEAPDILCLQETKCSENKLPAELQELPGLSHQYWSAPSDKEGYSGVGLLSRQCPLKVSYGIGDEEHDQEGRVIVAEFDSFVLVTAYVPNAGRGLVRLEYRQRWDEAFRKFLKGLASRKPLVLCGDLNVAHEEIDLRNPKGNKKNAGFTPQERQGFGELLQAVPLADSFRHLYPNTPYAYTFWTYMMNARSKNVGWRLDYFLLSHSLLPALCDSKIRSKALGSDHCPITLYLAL
#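 APE1 at 0.75 nM preincubated 15 min at room temperature with compound. Reaction then started with 50 nM double-stranded THF-abasic substrate labelled with TAMRA/BHQ-2, and 525/598 nm fluorescence read kinetically. Activity taken as third-minus-first read difference, normalized to DMSO and NSC13755 controls.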
# Pol eta inh: inhibitors of human DNA polymerase eta; Q9Y253; recombinant Pol eta, fluorescent DNA replication assay; Potency, µM (top dose mostly 114 µM), for the others: at the top dose activity change, negative = inhibition, actives largely listed as inhibitors; 1.2% of 390,000 active; AID 588591; further: on the % scale 0 is the no-effect control and ±100 the full control effect
#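 Fluorescent replication assay: 50 nM final substrate added after a 15 min room-temperature compound preincubation with 10 nM enzyme. Signal taken at 0 min and again at 10 min.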
# L3MBTL1 inh-2: validation of human L3MBTL1 methyl-lysine binding inhibitors; shares compounds with L3MBTL1 inh-1; L3MBTL1 methyl-lysine binding inhibition, biochemical qHTS; Potency, µM, actives largely listed as inhibitors; 91% of 500 active; AID 540279; further: nearly all actives have a fitted effect of over 70% in size
# L3MBTL1 ctr: counter-screen for L3MBTL1 inhibitors: AlphaScreen signal interference; 500 tested, under 10 active; AlphaScreen counterscreen, signal inhibition; shares compounds with L3MBTL1 inh-1; Potency, µM (highest dose often 57.1 µM), without a hit: at the highest dose activity change, negative = inhibition, actives largely listed as inhibitors; further: 0% is about no effect
# PGK validate: TbPGK inhibition, hit validation | shares compounds with POLK inh | Potency, µM (series often up to 57.5 µM), inactives show at the top dose activity change, negative = inhibition, hits mostly inhibitors | 79% of 500 active | TbPGK coupled GAPDH assay, Kinase-Glo luminescence; further: on the % scale 0 is the no-effect control and ±100 the full control effect; nearly all actives have a fitted effect of over 65% in size
# Target sequence (P07378 whole entry, looked up): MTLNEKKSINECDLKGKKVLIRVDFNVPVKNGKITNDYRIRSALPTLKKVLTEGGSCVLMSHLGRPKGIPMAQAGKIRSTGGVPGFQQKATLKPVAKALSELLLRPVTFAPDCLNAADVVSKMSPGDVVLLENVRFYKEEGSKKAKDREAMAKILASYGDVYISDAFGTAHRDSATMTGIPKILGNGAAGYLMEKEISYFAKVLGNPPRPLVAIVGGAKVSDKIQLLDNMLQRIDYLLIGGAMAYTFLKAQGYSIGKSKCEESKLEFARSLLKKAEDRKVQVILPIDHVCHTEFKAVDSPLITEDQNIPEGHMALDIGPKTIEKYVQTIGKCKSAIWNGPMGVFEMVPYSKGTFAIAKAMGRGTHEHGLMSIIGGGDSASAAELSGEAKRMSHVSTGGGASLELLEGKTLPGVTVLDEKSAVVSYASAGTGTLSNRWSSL
# Numbers without * were called inactive; ? = inconclusive; nt = no result given; [ ] = another dose, or the depositor's remark. The call rests on the fitted dose curve; in most records, active means well fitted curve in the direction sought with a large enough effect; inconclusive means small, poorly fitted or top-dose-only effect, or another doubt; inactive means no such curve, though single readings can be large; an effect the other way counts as inactive or inconclusive. Potency means the concentration at half of the fitted maximal effect.
SMILES,L3MBTL1 inh-1,POLI inh,Pol beta inh,POLK inh,APE1 inh,Pol eta inh,L3MBTL1 inh-2,L3MBTL1 ctr,others
O=C(O)c1cc(Cl)c2c(c1)[C@@H]1C=CC[C@@H]1[C@H](c1ccc(S(=O)(=O)N3CCOCC3)cc1)N2,22.4µM*,?,31.6µM*,?,4.3%,28.2µM*,26.7*,?,
Cc1ccccc1NS(=O)(=O)c1cccc(-c2nnc(-c3ccccc3)o2)c1,-1.8%,-5.8%,9.1%,-19.7%,-11.6%,1.1%,nt,nt,
Cc1cc(C(=O)O)ccc1-c1ccc(/C=C2\NC(=O)N(Cc3ccccc3Cl)C2=O)o1,17.8µM*,5.62µM*,14.1µM*,22.4µM*,-3.2%,4.47µM*,7.52*,34.9%,
COc1ccc(CCN2CC(C(=O)NCCc3ccccc3)CC2=O)cc1OC (stereo not drawn),nt,27.0%,?,3.8%,-3.4%,-15.6%,nt,nt,
c1ccc(-c2nc(-c3ccncc3)n[nH]2)nc1,3.16µM*,165.6%,25.4%,-3.9%,13.2%,-15.8%,4.74*,-94.7%,
Oc1c(N=Nc2ccc(F)cc2)ccc2ccccc12,7.94µM*,51.9%,15.4%,-15.4%,13.3%,-5.1%,1.06*,0.752µM*,
Cc1ccccc1Nc1nnc(SCC(=O)NC(=O)NCc2ccco2)s1,28.2µM*,22.4µM*,?,?,?,?,9.47*,8.0%,
O=C(CCCSc1ccccc1)Nc1nc(-c2ccco2)c(-c2ccco2)s1,22.4µM*,?,?,?,-2.7%,?,23.8*,?,
Cc1ccc(-c2ccc(CCC(=O)O)n2CC(=O)O)cc1,22.4µM*,?,15.8µM*,2.8%[60.1 µM],0.3%,25.1µM*,5.32*,-3.6%,
Cc1ccc(-n2c(SCC(N)=O)nnc2-c2cccnc2)c(C)c1,-0.4%,-4.9%,30.7%,5.2%,17.1%,-11.3%,nt,nt,
O=C1C=C(Nc2ccc(F)cc2)c2ccccc2C1=O,-19.0%,1.1%,nt,-16.4%,-14.7%,?,nt,nt,
COc1ccc(N/N=C(/C#N)S(=O)(=O)C(C)(C)C)cc1,nt,19.5%,3.7%,3.4%,-2.7%,-23.1%,nt,nt,
CN(C)CCNc1ccc(-c2nn(C)c(=O)c3ccccc23)cc1[N+](=O)[O-],-14.4%,32.8%,-1.1%,-12.7%,-4.9%,6.0%,nt,nt,
O=C(NCC1CCCO1)c1sc(=S)n2c1[nH]c(=O)c1ccc(C(=O)N3CCCCC3)cc12 (stereo not drawn),-8.5%,?,-21.2%,-25.6%,-7.4%,-13.9%,nt,nt,
Oc1c(C(Nc2cccc(C(F)(F)F)c2)c2ccncc2)ccc2cccnc12 (stereo not drawn),22.4µM*,200.5%,-2.6%,-7.7%,-4.7%,-24.9%,21.2*,-65.1%,
O=C(CC(c1cccs1)N1Cc2ccccc2C1=O)Nc1ccccc1F (stereo not drawn),nt,6.4%,-19.6%,-8.1%,nt,-6.4%,nt,nt,
O=C(CSc1nc(-c2ccccc2)nc2ccc(F)cc12)Nc1ccc(C(=O)O)cc1,39.8µM*,-5.8%,-10.4%,-13.6%,-9.2%,?,?,?,
CCOC(=O)C(C)Sc1nc(-c2ccccn2)ncc1OC (stereo not drawn),25.1µM*,166.0%,-30.0%,-0.5%,-1.4%,-17.5%,26.7*,?,
Cc1c(N2C(=O)c3ccc4c5c(ccc(c35)C2=O)CC4)c(=O)n(-c2ccccc2)n1C,12.6µM*,5.62µM*,5.01µM*,50.1µM*,?,2.82µM*,5.97*,0.9%,
CNc1nc(C(=O)O)nc(N2CCOCC2)n1,20µM*,-16.4%,-29.7%,2.6%,3.6%,-8.3%,?,?,
Cc1ccc(-c2ccc(=O)n(CC(=O)NCc3ccco3)n2)cc1,5.4%,15.6%,8.0%,-2.5%,2.2%,-12.1%,nt,nt,
CC(C)n1cc(/C=C2/NC(=O)NC2=O)c2ccccc21,-25.7%,-19.0%,29.2%,2.4%,-7.4%,-13.1%,nt,nt,
Cc1ccc2nc(NC(=O)C3CCN(S(=O)(=O)c4cc([N+](=O)[O-])ccc4Cl)CC3)sc2c1,10µM*,44.7µM*,14.1µM*,?,?,?,9.47*,-16.1%,
CC1(O)C(=O)C=C2C=C(c3ccsc3)OC=C2C1=O (stereo not drawn),nt,nt,nt,nt,0.6%,nt,nt,nt,
CC(=O)c1ccc[n+](CC(=O)c2ccc(F)cc2)c1,nt,-12.6%,nt,6.1%,nt,nt,nt,nt,
SMILES,L3MBTL1 inh-1,POLI inh,Pol beta inh,POLK inh,APE1 inh,Pol eta inh,L3MBTL1 inh-2,L3MBTL1 ctr,others
CC(C)(C)CC(C)(C)N=C1Nc2cc(Cl)c(Cl)cc2N[C@]12C[C@H]1CCCC(=O)N3CC[C@@H](C2)[C@@H]13,nt,?,nt,-16.8%,nt,nt,nt,nt,
CC12C(=O)N(c3cccc4cccnc34)C(=O)C1C1C=CC2C1 (stereo not drawn),nt,27.8%,9.4%,5.0%,0.9%,-17.2%,nt,nt,
COc1cnc(-c2ccccn2)nc1N(C)C,3.98µM*,54.1%,33.1%,-0.4%,3.8%,-20.4%,6.7*,-80.5%,
Nc1cc(=O)[nH]c2c1CCC2,nt,50.8%,nt,-13.3%,nt,nt,nt,nt,
O=C(Nc1ccccc1Cl)c1ccc(F)c(S(=O)(=O)NCc2ccc(Cl)c(Cl)c2)c1,nt,-8.4%,28.6%,-10.8%[60.1 µM],nt,0.8%,nt,nt,
O=C1C2C3C=CC(C3)C2C(=O)N1/N=C/c1ccc(-c2ccccc2[N+](=O)[O-])o1 (stereo not drawn),-10.7%,7.1%,32.1%,-11.5%,19.0%,-6.4%,nt,nt,
O=C(CSc1ncccc1-c1nc2ccccc2[nH]1)NCc1ccco1,35.5µM*,?,31.6µM*,50.1µM*,?,25.1µM*,21.2*,?,
Cc1ccccc1OCC(=O)OCc1cc(=O)n2nc(-c3cccs3)sc2n1,nt,?,?,-20.9%,nt,-14.8%,nt,nt,
Cc1ccc(NC(=O)CN2C(=O)S/C(=C/c3ccc(-c4cccc(C(=O)O)c4)o3)C2=O)cc1,35.5µM*,25.1µM*,11.2µM*,31.6µM*,?,5.62µM*,26.7*,2.1%,PGK validate=11.6µM*
COC(=O)c1cc2occc2n1CC(=O)Nc1ccc(C(C)C)cc1,nt,-3.4%,40.0%,?,nt,-16.4%,nt,nt,
COC(=O)c1c(C)[nH]c(C(=O)C(C)OC(=O)C2CC(=O)N(CCc3ccccc3)C2)c1C (stereo not drawn),28.2µM*,2.2%,nt,-3.2%,0.5%,-14.4%,26.7*,4.6%,
